An excerpt weighted towards active compounds, which were near 3.2% of everything screened.
USP2a inh – blocks human ubiquitin-specific protease USP2a; O75604; USP2 core, Ub-CHOP2 coupled fluorogenic reporter, 485/531; Potency, µM (doses to about 38.3 µM), inactives show at the top dose activity change, negative = inhibition, hits mostly inhibitors; hit rate 0.01% among 330,000; AID 463254;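 further: potency means the concentration at half of the fitted maximal effect; plate controls were DMSO wells for no effect and full inhibition by NEM control for full effect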
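Deubiquitinase activity read as fluorescence (485/531 nm) after Ub-CHOP2 cleavage activates the enterokinase reporter on its substrate; USP2 core 10nM, Ub-CHOP2 and substrate 25nM each, 30min compound preincubation then 60min RT; data normalized to NEM, curves fitted.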
Coupling enz – coupling enzyme interference in Giardia aldolase counter-screen; coupling enzyme system counterscreen, AmpLite Red fluorescence; activity change, negative = inhibition, % at 58.2 µM, hits read low; hit rate 0.67% among 290,000; AID 2472; in the data active means activity change below about -30%
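Final compound at 57.5 uM, incubated 10 min at RT with coupling enzyme reagent (glyceraldehyde-3-phosphate), then 20 min with substrate and AmpLite Red detection. Fluorescence read at 525/598 nm; tests interference with the coupling assay, not aldolase inhibition.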
PLK1 PBD block – PLK1 (human) polo-box domain binding inhibition; hit rate 2.8% among 360,000; Potency, µM, without a hit: max response, negative = inhibition, usual class: inhibitors; Plk1 PBD binding of FITC phosphopeptide, fluorescence polarization; further: potency means the concentration at half of the fitted maximal effect; series mostly up to about 57 µM; nearly all actives have a fitted effect of over 65% in size
VDR inhibitor – inhibitors of human vitamin D receptor; P11473; VDR-SRC2-3 peptide fluorescence polarization, 2 h; Potency, µM, without a hit: max response, negative = inhibition, actives largely listed as inhibitors; hit rate 0.93% among 400,000; AID 504847; further: potency means the concentration at half of the fitted maximal effect
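Fluorescence polarization assay measuring small-molecule disruption of VDR binding to the coregulator peptide SRC2-3. Compounds were pin-transferred (23 nl) into the reagent mix and incubated 2 h at room temperature before reading.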
USP1 inh – blocks the human USP1/UAF1 deubiquitinase complex | Potency, µM (top dose mostly 57.1 µM), without a hit: top-dose activity change, negative = inhibition, most hits filed as inhibitors | O94782 | recombinant USP1/UAF1, Ub-Rhodamine cleavage fluorescence | hit rate 0.23% among 390,000; further: potency means the concentration at half of the fitted maximal effect; nearly all actives have a fitted effect of over 60% in size
Target sequence (O94782 whole entry, looked up): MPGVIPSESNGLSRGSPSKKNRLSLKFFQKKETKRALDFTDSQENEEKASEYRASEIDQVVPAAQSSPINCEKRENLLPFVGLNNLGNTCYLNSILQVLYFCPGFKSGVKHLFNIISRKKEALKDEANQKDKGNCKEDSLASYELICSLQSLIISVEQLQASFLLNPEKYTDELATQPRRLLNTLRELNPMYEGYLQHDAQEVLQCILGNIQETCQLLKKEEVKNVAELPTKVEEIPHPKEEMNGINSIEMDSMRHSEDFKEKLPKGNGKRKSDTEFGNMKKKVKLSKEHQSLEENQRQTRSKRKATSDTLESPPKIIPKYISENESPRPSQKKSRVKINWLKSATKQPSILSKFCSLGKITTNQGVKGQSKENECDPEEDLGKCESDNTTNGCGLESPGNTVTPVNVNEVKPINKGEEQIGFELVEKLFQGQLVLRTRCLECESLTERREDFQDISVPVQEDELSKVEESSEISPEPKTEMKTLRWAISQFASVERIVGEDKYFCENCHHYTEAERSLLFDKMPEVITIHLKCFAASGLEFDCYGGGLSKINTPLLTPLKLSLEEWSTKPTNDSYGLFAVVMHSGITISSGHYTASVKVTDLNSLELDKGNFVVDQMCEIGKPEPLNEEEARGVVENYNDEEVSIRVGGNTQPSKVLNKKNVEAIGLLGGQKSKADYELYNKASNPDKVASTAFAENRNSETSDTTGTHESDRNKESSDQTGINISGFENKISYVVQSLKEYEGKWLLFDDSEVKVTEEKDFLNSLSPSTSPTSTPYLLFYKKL
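Step one: compound is pinned into 1nM USP1/UAF1 in HEPES pH 7.8 buffer with TCEP. Step two: 15 min room-temperature incubation. Step three: Ub-Rho (150nM final) starts cleavage, tracked by fluorescence over six one-minute reads.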
GALK inh – blocks human galactokinase activity. hit rate 0.007% among 270,000. Purified GALK, Kinase-Glo residual ATP luminescence. Potency, µM (titrated, usually from 57.5 µM), for inactives: top-dose activity change, negative = inhibition, most hits filed as inhibitors. P51570. AID 1868; further: potency means the concentration at half of the fitted maximal effect
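Compounds were pin-transferred into ATP buffer (35 uM final), then GALK plus galactose (5 nM, 100 uM final) was added. After 1 h at room temperature, Kinase-Glo Plus was added and luminescence read after 10 min.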
An asterisk follows results filed as active; ? = inconclusive; / = no result shown. Unless noted, the call rests on the fitted dose curve; in most records, active means well fitted curve in the direction sought with a large enough effect; inconclusive means small, poorly fitted or top-dose-only effect, or another doubt; inactive means no such curve, though single readings can be large; an effect the other way counts as inactive or inconclusive. Unless noted, on the % scale 0 is the no-effect control and ±100 the full control effect.

SMILES	USP2a inh	Coupling enz	PLK1 PBD block	VDR inhibitor	USP1 inh	GALK inh
COC(=O)c1ccc(CNC(=O)C2CCC(=O)N(CCCc3ccccc3)C2)cc1 (stereo unspecified)	-0.1%	/	3.36µM*	?	5.1%	9.9%
COc1ccc2c(c1)CC/C(=C\C=C\c1ccccc1OC)C2=O	-0.8%	-40.3*	-28.5%	5.5%	?	1.7%
CC(=O)Nc1ccc(-c2ccnc3c2CC(C(=O)Nc2ccc(C(C)C)cc2)O3)cc1 (stereo unspecified)	/	/	-0.3%	/	/	/
COc1cc(-c2noc(-c3ccc(NC4CCCC4)c([N+](=O)[O-])c3)n2)cc(OC)c1OC	/	/	/	13.0%	-24.4%	/
CCOc1cc(C2NC(=O)CCC2[N+](=O)[O-])cc(Br)c1OC (stereo unspecified)	-0.6%	2.1	26.7µM*	?	-4.6%	-1.2%
O=C(O)C(S)C(S)C(=O)O (stereo unspecified)	/	/	8.44µM*	?	5.5%	/
Cc1ccc(-n2nnnc2-c2cnoc2-c2cccc(F)c2)cc1	4.7%	-1.3	21.2µM*	50.1µM*	-5.0%	-0.8%
COc1ccc(C(C(=O)Nc2ccc(C(C)C)cc2)N(C)C(=O)c2ccc(=O)[nH]c2)cc1 (stereo unspecified)	-1.4%	-0.4	26.7µM*	6.0%	1.1%	-2.1%
CCOc1ccc2nc(-c3ccccc3)[nH]c2c1	3.2%	-9.2	-9.2%	3.5%	-14.4%	4.4%
COc1ccccc1NC(=O)CC(=O)Nc1ccccc1OC	1.5%	2.2	-4.1%	5.8%	-10.7%	-3.3%
COC(=O)c1ccc(C(=O)Nc2ccc(N)cc2N)cc1	1.5%	-34.0*	-1.6%	17.7%	-23.7%	-0.1%
Cc1cc(NC(=O)CSc2nc3cc(Cl)ccc3s2)no1	-1.7%	-0.1	-11.1%	9.9%	2.2%	-0.9%
CCOC(=O)C1=C(C)NC(SCC(=O)OC)=C(C#N)C1c1ccc(C(=O)OC)cc1 (stereo unspecified)	0.4%	0.2	-7.9%	?	-14.2%	10.9%
CN1CCN(S(=O)(=O)c2ccc(N3CCc4ccccc4C3)nc2)CC1	1.4%	-0.3	7.52µM*	?	6.1%	0.8%
Cc1ccc(NS(=O)(=O)c2ccc(OCC(=O)NCC3CCCO3)cc2)cc1 (stereo unspecified)	2.0%	4.1	29.9µM*	-4.9%	-19.4%	1.7%
NC(=O)C1(c2ccccc2)CCCN1C(=O)c1ccccc1Br (stereo unspecified)	0.4%	2.9	-10.0%	-11.8%	-3.8%	0.8%
COc1ccc(/C=C/C(=O)c2ccc3c(c2)OCO3)cc1OC	1.1%	/	-5.1%	-14.1%	-15.9%	/
O=C(Nc1ccccc1O)c1ccc(C(=O)c2ccccc2)o1	-1.3%	0.2	8.5%	-9.4%	-0.8%	-2.3%
O=[N+]([O-])c1ccc(C=Nc2ccc(Cl)c([N+](=O)[O-])c2)s1	9.2%	-34.3*	/	/	/	-1.4%
COc1ccc(C2=NNC(=Nc3cc(S(=O)(=O)N(C)C)ccc3C)SC2)c(OC)c1	1.0%	-1.3	-4.9%	2.3%	-23.8%	-0.6%
O=C(NNC(=S)Nc1ccc(Cl)cc1)c1ccccc1	1.6%	/	-25.9%	26.1%	-5.7%	1.7%
O=C(O)C1Sc2[nH]c(=O)sc2C2c3cc(Br)ccc3OC(=O)C12 (stereo unspecified)	4.2%	-0.6	29.9µM*	?	-3.4%	/
CC(=O)N1CCN(c2ccc(NC(=O)c3ccccc3Cl)cc2)CC1	2.0%	2.3	21.2µM*	-12.6%	-20.0%	0.1%
O=C(COC(=O)C(Cc1ccccc1)NC(=O)c1ccc(Cl)cc1)c1ccc(Cl)cc1 (stereo unspecified)	3.7%	0.9	10.6µM*	-3.8%	?	0.4%
Nc1ccccc1SCc1ccccc1Cl	0.0%	-1.4	15µM*	-9.5%	-5.0%	/
O=S(=O)(c1ccc(NC(=S)N2CCN(c3ccccc3F)CC2)cc1)N1CCOCC1	7.2%	-5.6	18.9µM*	-2.2%	-11.9%	0.4%

Compound activity from PubChem.
